The record followed here is PubChem BioAssay (NCI).

Compounds without any hit were thinned out: in the full panel of roughly 83,000, 20% have a hit.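 Compound tested at a single concentration for 48 hours in 96-well plates; a percent growth value below 10 was scored as active.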 A number with no mark means an inactive call. Calls of active or inactive are those of the source.

This assay deals with SN12C renal. Nature of the assay: NCI-60 one-dose screen, 48 h (100 = growth as untreated, 0 = no growth, -100 = all killed). The note with it: 10 µM unless noted. As for the experimental part: Growth inhibition of the SN12C human tumor cell line is measured as a screen for anti-cancer activity. Cells are grown in 96 well plates and exposed to the test compound for 48 hours. Compounds are tested at a single concentration, which is 10^-5 M for most compounds. The reported endpoint is percent growth (GI% or GIPRCNT), where numbers from 0 - 100% represent growth inhibition, and numbers from -100% - 0 represent cell death. For example, a value of 40 represents 60% growth inhibition. A value of 0 means no net growth occurred over the course of the experiment. A value of -40 indicates 40% of cells at the beginning of the experiment died by the end of the experiment. A value of -100 means all cells are dead at the end of the experiment.
NCI-60 Human Tumor Cell Lines Screen was performed using the standard one-dose NCI protocol, which is described in more detail at https://dtp.cancer.gov/discovery_development/nci-60/default.htm.
Compounds with GIPRCNT values below 10 were considered active. Activity score was based on GIPRCNT using the following formula: […]
Score is 0 for GIPRCNT values of 100 or above, 50 for GIPRCNT values of 0, and 100 for GIPRCNT values of -100.
For `CCC(N)(C(=O)O)c1ccc(F)cc1` (stereo not given), the growth was 102%.

Take `O=[N+]([O-])c1cccc(C(c2ccccc2)c2ccccc2)c1`: the growth was 98%. Next, `O=c1nc(N2CCOCC2)oc2c(-c3cccc4ccccc34)cccc12`: 82.3%; `Cc1c(NC(=O)c2sc3nc4c(cc3c2N)CN(Cc2ccccc2)CC4)cccc1C(F)(F)F`: 55.2%; `N#Cc1c(N)nc(Cl)c(C#N)c1C(=O)c1ccccc1`: 35.7%.

As to `N#Cc1c2c(c(N)[nH]c1=O)C(=O)NC2(O)c1ccccc1` (stereo not given), the growth is 113%. For `NC(=NCCCOc1ccc(F)cc1)Nc1ccc(Cl)c(Cl)c1`, the growth was 66%. With `C=C1C(=O)O[C@H]2[C@H]1CC/C(COC(=O)c1ccc3ccccc3c1)=C\CC[C@@]1(C)O[C@@H]21`, the growth was -54% (active). Next, `O=C(NCCNc1nccc(-c2c(-c3cccc(O)c3)nc3sccn23)n1)c1ccc(N2CCOCC2)c(C(F)(F)F)c1`: 76%; `CCCCOc1c(N)cccc1C(=O)OCCN(CC)CC`: 95.7%. Take `Cc1cc(N2CCOCC2)nc(N(CCNc2ccnc3cc(Cl)ccc23)Cc2ccco2)n1`: the growth is 47.5%. To `O=[N+]([O-])c1ccc(NS(=O)(=O)c2cc(Cl)ccc2Cl)c2ccccc12` belongs 45.8%; to `COc1cc(C(=O)N2CCN(C(=O)c3cc(OC)c(OCc4ccccc4)cc3N)CC2)c(N)cc1OCc1ccccc1`, 111%.

Regarding `C[C@@H]1CC2C3C[C@H](F)C4=CC(=O)C=C[C@]4(C)[C@@]3(F)[C@@H](O)C[C@]2(C)[C@@]1(O)C(=O)CO` (stereo not given in full), the growth is 51.6%. Next, `COc1cc(Br)c(-c2nc(-c3ccccc3)c(-c3ccccc3)n2Cc2ccccc2)cc1OC`: 66.5%. As to `CSc1ccc(C(=O)C[n+]2cccc(C)c2)cc1`, the growth is 99.9%. On to `COc1ccc(-c2nnc(SCC(=O)Nc3ccc(C(=O)/C=C/c4ccc(OC)c(OC)c4)cc3)o2)cc1`, for which the growth was 92.3%.

In the case of `COc1cc2nc(C(=O)N3CCCCC3)cc(Nc3ccccc3)c2cc1OC`, the growth is 98.9%.

Consider `O=C(O)c1ccccc1C(=O)c1ccc(I)cc1`, for which the growth was 104%. `COc1cc(-c2nc3ccccc3s2)ccc1OCc1nc2n(n1)S(=O)(=O)c1ccccc1N2c1ccccc1`: the growth is 108%. Next, `Cc1cccc(NCS(=O)(=O)O)c1`: 112%. For `COc1ccc(-c2nn(-c3ccc(NC(=O)c4cc(C(F)(F)F)cc(C(F)(F)F)c4)cc3)cc2-c2ccncc2)cc1Cl`, the growth is 77.2%. `O=C(NCCNc1nccc(-c2c(-c3cccc(O)c3)nc3sccn23)n1)c1ccccc1`: the growth was 66.4%. Next, `CC(C)NCC(O)COc1ccc(CC(N)=O)cc1` (stereo not given): 104%; `COc1ccc(-c2c(C#N)cnc(N)c2-c2nc3cc(C)c(C)cc3[nH]2)cc1`: 80.7%. To `C=C1c2c(Cl)ccc(O)c2C(O)=C2C(=O)[C@]3(O)C(O)=C(C(N)=O)C(=O)[C@@H](N(C)C)[C@@H]3[C@@H](O)[C@H]12` belongs 10.8%; to `CCc1c(C)c2cc3c(c(C)c2oc1=O)OCC(=O)N3`, 72.9%; to `COc1ccc(/C=N/C2=NNC(C)(c3ccccc3O)N2C(Cc2c[nH]c3ccccc23)C(=O)O)cc1` (stereo not given), 34.4%.

Regarding `COc1ccc2c(c1)C(=O)/C(=C/c1cccc(OCC(=O)c3ccccc3)c1)O2`, the growth is 32.9%. To `Clc1ccc2c(c1)nnn1c3ncccc3c(Br)c21` belongs 91.9%; to `CCCCCCCC(=O)SCC/C=C/[C@@H]1CC(=O)NCc2nc(cs2)C2=N[C@@](C)(CS2)C(=O)N[C@@H](C(C)C)C(=O)N1`, 35.5%; to `COc1ccc(-c2nn(-c3ccc(NC(=O)Nc4ccc(Cl)c(Cl)c4)cc3)cc2-c2ccncc2)cc1Cl`, 20.5%. Next, `CC(=O)c1cc2c(N)c(C(=O)Nc3cccc(Cl)c3)sc2nc1C`: 92.6%; `COc1cc(CN(c2ccc(Cl)cc2)C2OC(=O)c3ccccc32)cc(OC)c1OC` (stereo not given): 61.3%.

Regarding `COc1ccc(-c2cc(-c3nnc(SC/C(=N\O)c4ccccc4)n3-c3ccccc3)c3ccccc3n2)cc1`, the growth is 105%.

Take `CC(C(=O)O)N1C(N)=NNC1c1ccccc1O` (stereo not given): the growth is 93.4%.

Consider `CN1C(=O)C2(SCC(C(=O)NCC(=O)OC(C)(C)C)N2C(=O)C2CCCCC2)c2ccccc21` (stereo not given), for which the growth is 99.2%. Next, `COc1cc(NC(C)CCCN2C(=O)c3ccccc3C2=O)c2ncccc2c1OC` (stereo not given): 109%; `COc1cc(C(=O)NNC(=O)c2ccccc2O)cc(OC)c1OC`: 98.4%. Next, `Cc1ccc(NC(=O)CN2CCOCC2)cc1Cl`: 93.1%.
